Source: PubChem
12-LOX inh: ALOX12 (human) lipoxygenase inhibition | purified 12hLO, xylenol orange hydroperoxide absorbance | Potency, µM (highest dose often 108 µM), for the others: at the top dose activity change, negative = inhibition, usual class: inhibitors | 1.1% of 580,000 active | P18054; further: on the % scale 0 is the no-effect control and ±100 the full control effect
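Hydroperoxide product was detected by ferrous iron/xylenol orange as the 573 to 405 nm absorbance ratio. Arachidonic acid at 40 uM (final) was turned over for 30 min at room temperature by 150 nM human 12hLO, pH 7.0 Hepes buffer, after 15 min compound preincubation.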
PTHR1 agonist: agonists of human PTHR1 parathyroid hormone receptor; HEK293 GP2 PTHR1 cells, GloSensor cAMP luminescence, 1 h; Potency, µM (series often up to 115 µM), inactives show top-dose activation, hits mostly activators; Q03431; 0.075% of 410,000 active; further: nearly all actives have a fitted effect of over 55% in size
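HEK-293-derived GP2 cells expressing PTHR1 and a GloSensor cAMP reporter, 3,000/well, plated overnight, given luciferin plus IBMX (each 0.5 mM as added) for 1 h at 37 °C, then compound for 1 h at 37 °C. Luminescence was read after 15 min at room temperature.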
Glioma ERSR ind: induces the endoplasmic reticulum stress response in human glioma cells; 0.02% of 420,000 active; Potency, µM, without a hit: top-dose activation, usual class: activators; U87-MG GRP78 promoter luciferase reporter, 16 h; further: series mostly up to about 76 µM; % of control where 0% means no effect; nearly all actives have a fitted effect of over 35% in size
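ERSR induction read as luciferase luminescence (Bright-Glo, 10 min at room temperature) in stably transfected human U87-MG glioma cells exposed to compounds for 16 h, using GRP78 as sensor.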
GLS inh: inhibitors of human glutaminase (GLS). O94925. GLS enzymatic activity, qHTS titration. Potency, µM (series often up to 45.5 µM), inactives show top-dose activity change, negative = inhibition, most hits filed as inhibitors. 0.21% of 410,000 active. AID 624170; further: on the % scale 0 is the no-effect control and ±100 the full control effect
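Assay buffer: 45 mM KH2PO4 pH 8.2, 0.02% Tween-20. hKGA acts on L-glutamine (1 mM solution added); product glutamate is reported by an oxidase/peroxidase Amplex Red coupling, with fluorescence taken at baseline and 30 min.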
GLP1R ag: agonists of human GLP-1 receptor. Potency, µM (series often up to 45.6 µM), for inactives: at the highest dose activation, most hits filed as activators. 0.007% of 380,000 active. HEK293 GLP-1R CRE-luciferase, luminescence, 4-6 h; cells express a hypersensitive GLP-1R form. P43220. AID 624172; further: % of control where 0% means no effect
GLP1R inv ag: acts as inverse agonist at human GLP-1 receptor | P43220 | HEK293 GLP-1R CRE-luciferase, luminescence, 24 h; GLP-1R form is constitutively active | Potency, µM (doses to about 38.3 µM), inactives show at the highest dose activity change, negative = inhibition, usual class: inhibitors | 1.6% of 410,000 active; further: on the % scale 0 is the no-effect control and ±100 the full control effect; nearly all actives have a fitted effect of over 55% in size
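Readout was luciferase luminescence, measured 12 min after detection reagent at room temperature. Beforehand, GLP-1R reporter HEK293 cells had sat 12 h, then received compounds for 24 hr at 37 deg C.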
* hit, by the source's call; i = inactive; ? = inconclusive; / = no result shown; ! = not active in a repeat; [ ] = another dose, or the depositor's remark. An excerpt weighted towards active compounds, which were near 2.3% of everything screened. The call rests on the fitted dose curve; in most records, active means well fitted curve in the direction sought with a large enough effect; inconclusive means small, poorly fitted or top-dose-only effect, or another doubt; inactive means no such curve, though single readings can be large; an effect the other way counts as inactive or inconclusive. Potency means the concentration at half of the fitted maximal effect.

SMILES	12-LOX inh	PTHR1 agonist	Glioma ERSR ind	GLS inh	GLP1R ag	GLP1R inv ag
COc1cccc(-c2cccc(-c3nc(C(=O)NCc4ccc5c(c4)OCO5)cc4c3[C@H](CCO)N(S(=O)C(C)(C)C)C4)c2)c1 (some centres not stated)	28µM*	6%	0%	65%	23%	?
N#Cc1cc2c([nH]c1=S)CCCCCC2	16µM*	i	-5%	14%	-1%	-11%
CCOC(=O)c1cccc(Nc2ncnc3ccc(C)cc23)c1	0%	-27%	-1%	-3%	4%	11µM*
CN(Cc1ccc(F)cc1F)S(=O)(=O)c1cccc2nsnc12	2%	/	/	/	/	/
COc1ccc(C(C)=O)c(OCc2ccccc2C#N)c1	22%	/	/	/	/	/
Nc1nccnc1C(=O)Nc1ccc(C(=O)NCC(F)(F)F)cc1	8%	/	/	/	/	/
COc1ccc(CCC(C)NCCc2ccc(Cl)cc2Cl)cc1 (configuration not stated)	?	-22%	-5%	1%	-2%	10µM*
Nc1cccc(S(=O)(=O)c2cccc(N)c2)c1	-18%	-9%	-4%	-11%	-4%	33%
Cc1cc(C)cc(NC(=O)NCC(O)COc2ccc([N+](=O)[O-])cc2)c1 (configuration not stated)	182%	-30%	-7%	-4%	12%	8.9µM*
Cc1ccn2c(CC(C)(C)C)c(-c3ccc(F)cc3)nc2c1	?	-90%	0%	1%	-4%	7.1µM*
Cc1ccc(NC(=O)CN2C(=O)CSc3ccc(S(=O)(=O)N4CCCCC4)cc32)cc1	-5%	-15%	-1%	-2%	-1%	5µM*
Cc1ccc(O)c(C(=O)N(C)Cc2c(F)cccc2Cl)c1	40µM*	/	/	/	/	/
Cc1ccc2c(C)c(CCC(=O)Nc3cccc(Cl)c3)c(=O)oc2c1	-28%	/	/	/	/	/
Clc1ccc(-c2nc(CSc3ccccn3)cs2)cc1	-4%	-37%	15%	-1%	-2%	?
CN(c1ccccc1)S(=O)(=O)c1ccc(NC(=S)NC(=O)C2CC2)cc1	?	-9%	-1%	9%	-2%	?
CCCCn1c(Cc2ccccc2)n[nH]c1=S	?	i	-2%	-22%	-4%	0%
CN(c1ccccc1)S(=O)(=O)c1ccc(NC(=S)NC(=O)c2ccccc2)cc1	14µM*	-17%	1%	18%	-15%	?
C=CCOc1cccc(NC(=O)C(C)(C)C)c1	-2%	/	/	/	/	/
COc1ccc(CN([C@H](C)CO)S(=O)(=O)N(Cc2ccccc2)[C@H](CO)C(C)C)cc1	-13%	i	-2%	-5%	9%	?
Cn1c(Cn2cccn2)nnc1C1CC(NC(=O)c2sccc2N)C1 (configuration not stated)	10µM*!	/	/	/	/	/
Clc1ccccc1-c1nccc(NCc2ccccc2)n1	?	/	0%	/	/	/
OC(CC#CCN1CCN(CC#CCC(O)(c2ccccc2)c2ccccc2)CC1)(c1ccccc1)c1ccccc1	11µM*	/	/	/	/	/
Cc1ccc(NC(=O)C2CCCN(c3ncnc4c3nc3n4CCCCC3)C2)cc1F (configuration not stated)	-26%	-44%	-4%	2%	/	3.5µM*
CC(C)Oc1ccc(C(=O)NC(=S)Nc2ccc(Cl)c(C(=O)O)c2)cc1	10µM*	i	7%	25%	4%	10%
O=C(NC(c1ccc(Cl)cc1)c1ccsc1)C1CCN(CCOc2ccc(Cl)cc2)CC1 (configuration not stated)	32µM*	-51%	-10%	-7%	-5%	?
COc1ccc(-n2c(=O)c(-c3ccc(Cl)cc3)nc3cnc(N(C)C)nc32)cc1	11µM*	/	-5%	/	/	/
COC(=O)c1cc(C(=O)N2CCN(c3cccc(C)c3C)CC2)cc([N+](=O)[O-])c1	1%	-86%	-5%	5%	11%	4µM*
